# Pf Dd2 inh = qHTS Primary assay for Inhibitors of Plasmodium falciparum Dd2 growth in vitro. P. falciparum Dd2 growth, SYBR Green, 72 h. actives 4.3% (n = 120,000). Potency, µM (highest dose often 28.9 µM), for inactives: top-dose activity, negative = inhibition, actives largely listed as inhibitors; active = well fitted inhibition curve with a large enough effect;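 note: plate controls were DMSO vehicle for no effect and reference drug for full effect; nearly all actives have a fitted effect of over 65% in size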
#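 Readout: SYBR Green fluorescence, 485 nm excitation, 535 nm emission, after ~16 h lysis at 37C. Before that, Dd2-infected red cells (2.5% hematocrit) grew 72 h with compound, 29 uM top final concentration.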
# * hit, by the source's call; i = inactive; [ ] = remark or other dose. Shown is part of a subset that was picked to be rich in hits. Potency is the fitted concentration of half-maximal effect.
SMILES,Pf Dd2 inh
COCCNc1ncccc1-c1noc([C@@H]2CCCN2Cc2ccccc2OC)n1,7.9µM*
CN1C[C@@H](NC(=O)Nc2ccc(Cl)cc2)C[C@H]1c1nc(-c2ccc(F)cc2)no1,14µM*
COC[C@H]1CCCN1[C@@H]1[C@H](O)[C@H](CO)O[C@@H]1CNC(=O)Nc1cccc(Cl)c1,i
CC(NC(=O)c1cc2sccc2n1Cc1ccc(F)cc1)c1ccccc1 (stereo not drawn),i
COc1cccc(C(=O)Nc2cc3c(cc2C(=O)c2ccc(C)cc2)OCCO3)c1,4%
CCNC(=O)N[C@H]1[C@H](O)[C@H](O)C[C@@H]1C1CCCCC1,-19%[44.1 µM]
Cn1c(C(=O)N2CCCC2)cc2c1CCN(Cc1ccccc1)C2,-6%
O=C1Cc2c(-c3cccc4ccccc34)n[nH]c2CN1Cc1ccccn1,-4%[44.1 µM]
CC1CCc2c(cc(-c3ccccc3)n2-c2ccc(C(=O)NC(C)C)cc2)C1 (stereo not drawn),i
Cc1nc2cccnc2n1CC1CCCN(C(=O)Nc2ccc(C(F)(F)F)cc2)C1 (stereo not drawn),i
CCOc1ccccc1CNC(=O)c1cc2cn(C3CCCC3)cc2s1,13µM*
Cc1ccncc1-c1c(C)nn2c1N(Cc1ccc(C(=O)O)cc1)CCC2,i
CCOc1ccc(NC(=O)N2CCC(c3ccc(C)cc3)C2)cc1 (stereo not drawn),i
COc1ccc(C2CC(=O)c3c([nH]c(C(=O)OCc4ccccc4)c3C)C2)cc1 (stereo not drawn),-12%
O=C(c1ccccc1)N1Cc2[nH]cnc2C[C@H]1c1nc(-c2ccncc2)no1,11µM*
CCN1CCN(c2cc(C)c3cc(NC(=O)c4cc(OC)cc(OC)c4)ccc3n2)CC1,0.4µM*
O=C(OCc1ccccc1)N1CCCC2(C1)C(=NC1CCCC1)NC(=O)N2c1cc(F)cc(F)c1 (stereo not drawn),-28%
O=C(NCc1nnc2cc(-c3nc(C4CC4)no3)ccn12)c1c(F)cccc1F,i
CCOC(=O)c1cnc2c(C)c(Cl)ccc2c1NCCc1ccccc1,-10%
O=S(=O)(c1ccccc1)c1nnn2c1nc(N1CCOCC1)c1ccccc12,5%
CCN1c2cc(C(=O)NC3CCCCC3)ccc2C(=O)N2CCCCC21 (stereo not drawn),i
COCC(=O)Nc1ccc(-c2noc([C@@H]3CCCN3Cc3cccnc3)n2)cn1,8.9µM*
COCCCNC(=O)N1C[C@@H](Oc2ccccc2)C[C@H]1C(=O)N1CCOCC1,16%
Cc1cccc(-n2nc(C)c(CCC(=O)N(C)C(C)C)c2Oc2ccc(F)cc2F)c1,-6%
O=C(O)c1ccc(CN2Cc3[nH]cnc3C[C@H]2c2nc(-c3cccc([N+](=O)[O-])c3)no2)cc1,-6%
SMILES,Pf Dd2 inh
CN(C)C[C@@H]1CN(c2ncccn2)C[C@H]1NC(=O)CCn1cccn1,19%
CCOc1ccc(-c2ccc(NS(=O)(=O)c3cc(C)ccc3OC)cc2)nn1,10µM*
CS(=O)(=O)N1CCC(C2CCN(Cc3cccs3)C2)CC1 (stereo not drawn),13µM*
COCCNC(=O)c1cc(-c2ccc(C)nc2)cc2ncn(C)c12,-5%[44.1 µM]
Cc1c(CC(=O)NCC2CCCOC2)c2c(n1CC(C)C)CC(C)(C)CC2=O (stereo not drawn),-19%
Cc1oc(C(O)c2ccccc2)nc1C(=O)Nc1ccc2c(c1)CNC2=O (stereo not drawn),-23%[44.1 µM]
CCS(=O)(=O)c1ncc(N(Cc2ccccc2)Cc2ccco2)c(C(=O)Nc2ccc(C)c(C)c2)n1,5µM*
CCc1cc(C(=O)NCc2ccc(F)cc2)no1,8%
COCCCNC(=O)c1ccc(Cn2c(=O)c3ccccc3n(Cc3ccc(Cl)cc3)c2=O)cc1,-18%
COCCC(=O)N1CCC2(CC1)NCCc1c2[nH]c2ccccc12,-19%
Cc1noc(-c2cccn3c(CNC(=O)c4ccc(C(C)(C)C)cc4)nnc23)n1,-13%
O=C(NC[C@H]1OC[C@@H](N(Cc2ccccc2F)Cc2ccccc2F)[C@@H]1O)c1ccccc1,i
O=C(Nc1cc(F)c(F)c(F)c1)N1CCC(OC2CCN(Cc3ccccc3)CC2)CC1,i
c1ccc2c(c1)CCCN2CCCNc1ncncn1,-15%
COCCNc1ncnc2c1c(-c1ccccc1)cn2-c1cccc(Cl)c1,8%
CCc1ccc(CN2CCC(CO)(CN3CCCC3)CC2)cc1,7.1µM*
O=C(c1cc2ccc3cccnc3c2[nH]1)N1CCN(c2ccc(Cl)cc2)CC1,-22%
COc1ccc(-c2ccnc(N[C@H]3CO[C@H]4[C@@H]3OC[C@H]4OC(=O)Nc3cccc(OC)c3)n2)cc1,-8%
O=C(/C=C/c1ccccc1)Nc1cc(-c2nc3ccccc3o2)ccc1Cl,15%
Cc1ccc(N2CCC(NC(=O)c3ccc(N(C)C)cc3)C2=O)cc1C (stereo not drawn),-10%
CCOc1cc(-c2cc(C(=O)O)c3c(-c4ccccc4)[nH]nc3n2)ccc1O,-3%
Cc1ccc(-c2ccc3nnc(CNC(=O)COc4ccccc4)n3n2)cc1,-11%
COc1ccc(S(=O)(=O)N2CCC(c3nnc(-c4ccccc4C)o3)CC2)c(OC)c1,-12%
CCOCc1nc(C2CCCN(C(=O)NCCc3ccccc3)C2)no1 (stereo not drawn),21%
COCCc1noc(C2Cc3ccccc3N2C(=O)Nc2cc(C)cc(C)c2)n1 (stereo not drawn),i[5.79 µM]
SMILES,Pf Dd2 inh
COC(=O)c1ccc(NC(=O)c2c(NCc3ccc(C)o3)sc3c2CCCC3)cc1,10µM*
Cc1ccccc1C(=O)Nc1ccc2nc(N3CCCCC3)cc(C)c2c1,i
CCOc1cc(=O)n2c(c1C(=O)Nc1cccc(C)c1C)CCCC2,-8%
COc1ccc(NC(=O)N2CCC(N3CC4CC(C3)[C@H]3CCCC(=O)N3C4)CC2)cc1OC (stereo partly drawn),3%
COCc1nnc(NC(=O)C2c3ccccc3C(=O)N(CC(C)C)C23CCCC3)s1 (stereo not drawn),5.6µM*
C[C@@H]1CN(Cc2noc(C3CCCC3)n2)CC[C@@]1(O)C1CCC1,-24%
Cc1cc(N2C[C@@H](C)[C@@](C)(O)C2)nc(N2CCCCC2)n1,-14%
C[C@]1(O)CCN(C(=O)CCc2c[nH]c3ccccc23)C[C@@H]1O,4%
COc1ccc(-c2noc(C(=O)O)c2[C@@H](C)NC(=O)C2CCCC2)cc1,-11%[44.1 µM]
Cc1ccccc1-c1cc(-c2cn[nH]c2)c2cncn2c1,-26%[44.1 µM]
COCCNC(=O)c1ccc(-n2c(-c3ccccc3)cc3c2CCC(C)C3)cc1 (stereo not drawn),-31%
Cc1ccc(Cl)cc1NC(=O)c1cnn2c(C(F)F)cc(-c3ccccc3)nc12,14%
Cc1ccc(Cl)cc1NC(=O)Cn1ccn2nc3c(c2c1=O)CCCCC3,i
COc1ccc(C(=O)N2CCOC3(CCN(C(=O)C4CCN(C)CC4)CC3)C2)cc1,5%
O=C1N(C2CCOCC2)C[C@H]2CN(Cc3ccccc3F)CCN12,-4%[44.1 µM]
CCOc1ccc(-n2c(C)nc3cc(C(=O)NCCC4=CCCCC4)ccc32)cc1,-7%
Cc1cccc(NC(=O)CSc2nc(-c3ccccc3Cl)nc3c2Cc2c(CO)cnc(C)c2O3)c1C,-1%
CC1=C(C(=O)Nc2ccc(C)cc2C)C(c2cc(Br)ccc2F)n2ncc(C(=O)Nc3ccc(C)cc3)c2N1 (stereo not drawn),0.89µM*
